Results from PubChem BioAssay (EPA / NIEHS).
Activity calls are given as the source filed them. Rule for the calls: active = hit-call score of the fitted dose curve at least 0.9, where 1 is the maximum; inactive = score below 0.9.

assay: BSK_BT_PBMCCytotoxicity: PBMC Cytotoxicity Assessment in the BioMAP Diversity Plus: BT Assay (AID 2284225); details: primary human B cells with PBMC
Method: BSK_BT is a cell-based, multiplexed-readout assay that uses B cell and peripheral blood mononuclear cells, a human vascular primary cell co-culture, with measurements taken at 24 hours after chemical dosing in a microplate: 96-well plate.BSK_BT_PBMCCytotoxicity is an assay component measured in the BSK_BT assay. It measures dehydrogenase activity, a form of viability reporter, as detected with fluorescence intensity signals by Alamar Blue Reduction technology.Data from the assay component BSK_BT_PBMCCytotoxicity was analyzed at the endpoint, BSK_BT_PBMCCytotoxicity, in the positive analysis fitting direction relative to DMSO as the negative control and baseline of activity. Using a type of viability reporter, gain or loss-of-signal activity can be used to understand cellular changes in viability. To generalize the intended target to other relatable targets, this assay endpoint is annotated to the 'cell cycle' intended target family, where the subfamily is 'cytotoxicity'.
The levels of cell surface (or secreted, indicated by the prefix "s") biomarker endpoints were measured by ELISA. Overt cytotoxicity to cells in confluent adherent cultures (all systems other than the BT system) was assessed by measuring total protein levels using sulforhodamine B (SRB) staining in parallel cultures at the time of biomarker measurements, indicated as SRB endpoints. For proliferation assays for adherent cell types, individual cell types are cultured at sub-confluence and relative cell numbers quantified by SRB staining at time points optimized for each system (48 h: 3C and CASM3C systems; 72 h: BT and HDF3CGF systems; 96 h: SAg system). SRB was performed by staining cells with 0.1% SRB after fixation with 10% TCA and reading wells at 560 nm.Viability and proliferation of PBMC (T cells) was quantified by Alamar Blue reduction for the SAg and BT systems. For PBMC viability (referred to as PBMC Cytotoxicity within the assay endpoint names), cells were plated (75,000/well in a 96-well plate) and then chemical samples added for 1 h before addition of activators, SEB and TSST-1 (20 ng/mL final concentration each). Cells were incubated for 90 h. Then, Alamar Blue (20 uL/well) (Invitrogen, Cat DAL1100) was added for 6 h, and the plates were read with a fluorescence microplate reader at 546/580 nm (excitation/emission). For PBMC proliferation, cells were plated and activated as above but incubated for only 16 h prior to addition of Alamar Blue. Plates were read after 6 h.

Q: Which outcome does the source give for `CCCCCCCO` here?
A: The outcome was “inactive”.

Q: Which outcome does the source give for `CC(C)[N+](C)(CCOC(=O)C1c2ccccc2Oc2ccccc21)C(C)C` here?
A: The outcome was “inactive”.

Q: Which AC50 does the source give for `CC=C(C)C=CC=C(C)C` here?
A: Its AC50 is 19.9 µM (active).

Q: With `CC/C=C\CCOC(=O)c1ccccc1O` as the molecule, how does the outcome read?
A: Its outcome is “inactive”.

Q: For `CCNc1nc(NC(C)(C)C)nc(OC)n1`, which outcome is on record?
A: The outcome was “inactive”.

Q: With `C=CCCCCCCCCC=O` as the molecule, how does the outcome read?
A: The outcome was “inactive”.

Q: Which AC50 does the source give for `c1ccc2sc(SSN3CCOCC3)nc2c1` here?
A: The AC50 was 13.2 µM (active).

Q: For `CCC1(C)C(=O)N(Cl)C(=O)N1Cl` (stereo not given), which outcome is on record?
A: Its outcome is “inactive”.

Q: For `C[N+](C)(C)CCCNS(=O)(=O)C(F)(F)C(F)(F)C(F)(F)C(F)(F)C(F)(F)C(F)(F)C(F)(F)C(F)(F)F`, which outcome is on record?
A: Its outcome is “inactive”.

Q: With `CC1(C)CC(O)CC(C)(C)N1[O]` as the molecule, how does the outcome read?
A: Its outcome is “inactive”.

Q: Which AC50 does the source give for `C=CC(=O)OCC(C)OCC(C)OCC(C)OC(=O)C=C` (stereo not given) here?
A: The AC50 was 13.1 µM (active).

Q: With `Cc1c(O)cccc1O` as the molecule, how does the outcome read?
A: The outcome was “inactive”.

Q: For `C=CC(=O)OCCCCCCCC(C)C`, which outcome is on record?
A: The outcome was “inactive”.

Q: Which AC50 does the source give for `O=C(Oc1ccccc1)c1ccccc1C(=O)Oc1ccccc1` here?
A: Its AC50 is 20 µM (active).

Q: With `CCCCCCCCCCCC(C)=O` as the molecule, how does the outcome read?
A: Its outcome is “inactive”.

Q: Which outcome does the source give for `O=C(O)C(F)(F)C(F)(F)C(F)(F)C(F)(F)C(=O)O` here?
A: Its outcome is “inactive”.

Q: For `Clc1cc(Cl)c(Cl)c(Cl)c1Cl`, which outcome is on record?
A: The outcome was “inactive”.

Q: For `Oc1ccc(/C=C/c2cc(O)cc(O)c2)cc1`, which outcome is on record?
A: Its outcome is “inactive”.

Q: With `CCCCCCCCC(CO)CCCCCC` (stereo not given) as the molecule, how does the outcome read?
A: The outcome was “inactive”.

Q: Which outcome does the source give for `COc1ccc(C(=O)c2ccccc2)c(O)c1` here?
A: The outcome was “inactive”.

Q: Which outcome does the source give for `Oc1c(Cl)cc(Cl)c(Cl)c1Cl` here?
A: The outcome was “inactive”.

Q: Which outcome does the source give for `C=CC(=O)NCOCCCC` here?
A: Its outcome is “inactive”.

Q: With `CCOC(=O)C1=NOC(c2ccccc2)(c2ccccc2)C1` as the molecule, how does the outcome read?
A: Its outcome is “inactive”.

Q: Which outcome does the source give for `CCOC(=O)/C=C\C(=O)OCC` here?
A: Its outcome is “inactive”.

Q: With `CCCCCCC=O` as the molecule, how does the outcome read?
A: The outcome was “inactive”.

Q: Which AC50 does the source give for `C=CC(=O)OCCCCCCOC(=O)C=C` here?
A: Its AC50 is 14.3 µM (active).

Q: With `Nc1cccc(N)n1` as the molecule, how does the outcome read?
A: Its outcome is “inactive”.

Q: Which outcome does the source give for `CCc1cccc(C)c1N(C(=O)CS(=O)(=O)O)C(C)COC` (stereo not given) here?
A: Its outcome is “inactive”.

Q: Which outcome does the source give for `CC1=CC=C(C(C)C)CC1` here?
A: The outcome was “inactive”.

Q: With `c1ccc2c(c1)[nH]c1ccccc12` as the molecule, how does the outcome read?
A: Its outcome is “inactive”.

Q: For `C=CC(=O)NC(C)(C)C`, which outcome is on record?
A: The outcome was “inactive”.

Q: For `Fc1ccc(Br)cc1`, which outcome is on record?
A: Its outcome is “inactive”.

Q: With `CCN1CN(CC)CN(CC)C1` as the molecule, how does the outcome read?
A: Its outcome is “inactive”.

Q: For `CC(c1cc(C(C)(C)C)cc(C(C)(C)C)c1O)c1cc(C(C)(C)C)cc(C(C)(C)C)c1O`, which AC50 is on record?
A: Its AC50 is 30.2 µM (active).

Q: With `O=C1CCCCCCCCCCC1` as the molecule, how does the outcome read?
A: Its outcome is “inactive”.

Q: With `C=C(C)C(=O)OCCCCCCCCCCCC` as the molecule, how does the outcome read?
A: The outcome was “inactive”.

Q: With `CC=C(C)C(C)=O` as the molecule, how does the outcome read?
A: Its outcome is “inactive”.

Q: For `CCCCCCOC(=O)CCCCC(=O)OCCCCCC`, which outcome is on record?
A: The outcome was “inactive”.

Q: For `O=C1CCCCCCCCCCCN1`, which outcome is on record?
A: Its outcome is “inactive”.

Q: With `CC(C)CCCCCOC(=O)CS` as the molecule, how does the outcome read?
A: The outcome was “inactive”.
